Experimental data published in PubChem BioAssay AID602438 (Sanford-Burnham Center for Chemical Genomics, 2012).
The whole screen tested about 360,000 compounds, of which about 3,100 (0.86%) were called active.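 The calls were made as follows: active = inhibition or corrected inhibition above about 18%, plus a signal ratio from 0.5 to 1.5 (limit read from the data, passing the limit was not always enough); inactive = the rest.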 Shown is part of a subset that was picked to be rich in actives.

biological target: Neuropilin-1 (Homo sapiens) (UniProt O14786); assay: modulators of CendR peptide binding to NRP-1, primary screen, biochemical, fluorescence polarization, uHTS (AID 602438); conditions: FAM-RPARPAR peptide binding to NRP-1, fluorescence polarization; at 25 µM; stronger effect = higher value
Sequence (O14786 whole entry, looked up): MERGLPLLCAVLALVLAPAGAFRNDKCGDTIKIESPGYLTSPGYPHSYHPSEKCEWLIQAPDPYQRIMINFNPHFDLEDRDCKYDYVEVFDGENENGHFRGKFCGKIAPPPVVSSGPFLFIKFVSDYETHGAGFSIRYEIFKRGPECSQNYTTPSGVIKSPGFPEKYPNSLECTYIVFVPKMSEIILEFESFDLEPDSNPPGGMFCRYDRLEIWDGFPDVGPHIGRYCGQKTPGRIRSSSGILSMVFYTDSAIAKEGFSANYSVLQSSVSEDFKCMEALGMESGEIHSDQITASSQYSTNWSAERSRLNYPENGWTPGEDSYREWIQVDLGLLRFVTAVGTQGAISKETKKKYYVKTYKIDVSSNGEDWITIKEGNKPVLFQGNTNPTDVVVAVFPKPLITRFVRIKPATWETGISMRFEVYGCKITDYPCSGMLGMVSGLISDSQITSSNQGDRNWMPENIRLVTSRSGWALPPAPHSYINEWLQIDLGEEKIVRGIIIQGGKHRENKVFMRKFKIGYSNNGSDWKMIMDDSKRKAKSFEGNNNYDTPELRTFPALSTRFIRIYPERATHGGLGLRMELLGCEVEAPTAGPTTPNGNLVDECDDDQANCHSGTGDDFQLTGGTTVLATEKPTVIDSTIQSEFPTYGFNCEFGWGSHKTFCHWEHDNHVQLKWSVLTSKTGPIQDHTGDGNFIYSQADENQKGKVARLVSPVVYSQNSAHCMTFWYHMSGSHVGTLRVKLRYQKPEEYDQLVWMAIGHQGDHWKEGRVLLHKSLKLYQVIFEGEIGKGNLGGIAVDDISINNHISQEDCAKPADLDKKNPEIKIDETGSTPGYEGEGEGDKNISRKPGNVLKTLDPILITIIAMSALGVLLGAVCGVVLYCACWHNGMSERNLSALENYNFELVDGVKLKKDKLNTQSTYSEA

inhibition, inactive:
Cc1ccc(F)c(S(=O)(=O)NC(=O)C2(C)CCN2C(=O)CCc2cccs2)c1 (centres undefined) 0.1%, Cc1ccc(C(CC(=O)O)NC(=O)c2ccc(S(=O)(=O)N3CCCC3)cc2)cc1 (centres undefined) -5.6%, CC(=O)N1CC2(C)CN(C(C)=O)CC(C)(C1)C2=O 11.7%, O=C(CN(C(=O)c1csnn1)c1ccc(Br)cc1)NC1CCCC1 3.2%, Cc1ccc(S(=O)(=O)NNC(=O)Nc2cccc3ccccc23)cc1 1.8%, COc1ccc(OCC(=O)NCCc2ccc(S(N)(=O)=O)cc2)cc1 -12.6%, Cc1cccc(NS(=O)(=O)c2cc(Cl)ccc2Cl)n1 7.9%, Cc1n[nH]c(=O)n1-c1ccc(Oc2ccccc2)cc1 20%, N#Cc1cccc(CN2CCC(=O)N([C@H](CO)c3ccccc3)CC2)c1 9.5%, COc1ccc(Cl)cc1NC(=O)NCC1CCN(Cc2ccccc2F)CC1 -1%, Cc1ccc(C(=O)COC(=O)c2cccc(N3C(=O)c4c(C)nc5ccccc5c4C3=O)c2)cc1C -9.4%, Cc1cc(/C=N/NC(N)=O)c(C)n1C1CCCCC1 -11.5%, COC(C[C@@H](O)C[C@H](O)[C@H](C)OCc1ccccc1)OC -8.8%, Cc1csc(=O)n1CCC(=O)OCC(=O)NNC(=O)c1ccc(Br)cc1 -1.9%, Cc1ccc(OCC(=O)Nc2ccc(C(=O)O)cc2NC(=O)COc2ccc(C)c(C)c2)cc1C 0.7%, C=CCNC(=O)COc1coc(CN2CCN(Cc3ccccc3)CC2)cc1=O 2%, O=C(NCC1CCCO1)c1ccccc1-c1nc(-c2ccccc2Cl)no1 (centres undefined) 8%, Cc1ccc(S(=O)(=O)NC(C)C(=O)NCc2ccc(Cl)cc2)cc1 (centres undefined) -8.1%, CC(=O)NC(Cc1c[nH]c2ccccc12)C(=O)NCCc1ccccc1 (centres undefined) 6.7%, Cc1cc(N=CC2=C(O)CCCC2=O)no1 10.1%, CC1CCCCC12NC(=O)N(CC(=O)Nc1ccc(S(=O)(=O)Nc3ncccn3)cc1)C2=O (centres undefined) -8.9%, CCN(Cc1ccncc1)C(=O)CCc1ccccc1 9.5%, CC(=O)Nn1cc2c(=O)n(C)c(=O)n(C)c2c1 -0.7%, Cc1ccn2c(c1)nc(=O)c1cc(S(=O)(=O)N3CCC(C)CC3)ccc12 -3.9%, CC(=O)N1c2ccc(S(=O)(=O)N3CCC(C(=O)NCc4ccc(F)cc4)CC3)cc2CC1C (centres undefined) -3.5%, CC(NC(=O)COC(=O)Cn1cc(C(F)(F)F)ccc1=O)c1ccccc1 (centres undefined) -13.9%, CC(=O)N/C(=C\c1ccccc1)C(=O)OC(C)C(=O)N(C)c1ccccc1 (centres undefined) 6.8%, Cc1cc(OC(C)C(=O)NC2CC(C)(C)NC(C)(C)C2)c2c(C)cc(=O)oc2c1 (centres undefined) 1.2%, COc1cc(/C=C/C2=CC(C)(C)NC(=S)N2)cc(OC)c1OC 3.9%, CCc1ccc(Nc2n[n+](-c3ccccc3)c(-c3cccc(Cl)c3Cl)s2)cc1 7.2%, Cc1ccc2c(c1)-c1c(ssc1=S)C(C)(C)N2C(=O)CN1C(=O)c2ccccc2C1=O -1.5%, CC1CC(C)(C)n2c(O)c(N=NC(N)=S)c3cccc1c32 (centres undefined) 6.2%, COc1ccc(Cn2c(=O)sc3ccccc32)cc1OC -6.5%, CC(=O)Cn1ncc(N2CCOCC2)c(Br)c1=O -5.8%, Cn1cccc1Cc1nnc(SCC(=O)NCc2ccc3c(c2)OCO3)n1CCc1ccccc1 -7.4%, Cc1cc(Cl)c2oc(C(=O)NC(C)c3ccncn3)c(C)c2c1 (centres undefined) 1.3%, Cc1nc(C(F)(F)F)ccc1C(=O)N1CCC1(C)C(=O)NS(=O)(=O)c1ccccc1Cl (centres undefined) 13.8%

inhibition, active:
COC(=O)CCCC1=CC2=CC(=O)C(C)(OC(=O)c3cccs3)C(=O)C2=CN1CC1CC1 (centres undefined) 36.2%, Cc1ccc(C(=O)OCC(=O)NC(=O)Cc2ccccc2)c(O)c1 20.4%, O=C(O)C1CCN(c2ccc([N+](=O)[O-])cc2[N+](=O)[O-])CC1 27.4%, COc1cc([N+](=O)[O-])ccc1NC(=S)N1CCN(c2ccccn2)CC1 32.1%, Cc1ccc(CC2CC(=O)N(c3cc(C)ccc3C)C2=O)cc1 (centres undefined) 50%, COc1cc2c(cc1OC)C(Nc1ccc(S(N)(=O)=O)cc1)=NC(C)(C)C2 26.3%, CCCCC1=CC2=CC(=O)C(C)(OC(=O)CC)C(=O)C2=CN1CCCOC(C)C (centres undefined) 29.4%
